Rows were chosen to be rich in hits. Some 6.8% of all compounds tested hit in one or more screens of this group.
HCV NS3h FP – blocks HCV NS3 helicase binding to DNA | NS3h Cy5-dT15 DNA binding, fluorescence polarization | inhibition, % at 100 µM | 1.6% of 16,000 active | AID 687043;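 active = inhibition above the average over every tested compound plus 3 SD, cut at about 40% in these data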
Cy5 interf NS3h – Cy5 fluorescence interference, HCV helicase counter-screen | 6% of 16,000 active | fluorescence interference ratio at 100 µM | Cy5-dT15 DNA with NS3h; actives lie on both sides; signal over control mean, under 1 quenches;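 active = compound fluorescence over control fluorescence at most 0.8, a quencher, or at least a set upper limit, an enhancer; inactive = ratio between 0.8 and the set upper limit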
HCV NS3h conf – hepatitis C NS3 helicase inhibition, confirmation; 20% of 240 active; inhibition, % at 100 µM; NS3h binding to Cy5-dT15 DNA, fluorescence polarization; AID 720485; shares compounds with HCV NS3h FP;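 active = percent inhibition of 50% or more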
SSB FP counter – counter-screen for HCV NS3 helicase inhibitors: E. coli SSB binding | shares compounds with HCV NS3h FP | E. coli SSB binding Cy5-dT15, fluorescence polarization | inhibition, % at 100 µM | 40% of 240 active;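 active = inhibition of at least 50%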;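 note: displacers lower Cy5 polarization so higher inhibition means more SSB displaced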
Target sequence (P0AGE0 whole entry, looked up): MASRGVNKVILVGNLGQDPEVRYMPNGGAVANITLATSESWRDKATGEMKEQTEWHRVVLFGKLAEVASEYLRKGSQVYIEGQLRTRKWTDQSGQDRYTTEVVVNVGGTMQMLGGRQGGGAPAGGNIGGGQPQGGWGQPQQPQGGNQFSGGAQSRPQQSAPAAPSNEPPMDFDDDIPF
Cy5 SSB fluor CB – enhances or quenches Cy5-DNA fluorescence with E. coli SSB; Cy5-dT15/E. coli SSB fluorescence interference; actives lie on both sides; shares compounds with HCV NS3h FP; 8% of 240 active; fluorescence interference ratio at 100 µM;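 active = fluorescence interference ratio at or above 1.2, signal boosting, or at or below 0.8, signal quenching; inactive = ratio between 0.8 and 1.2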;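 note: ratio of compound well signal to mean negative control signal so 1 means no effect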
Cy5 fluor confirm – confirmation counter-screen for HCV NS3 helicase inhibitors: fluorescence interference | shares compounds with HCV NS3h FP | Cy5-dT15 DNA/NS3h fluorescence interference counterscreen | fluorescence interference ratio at 100 µM, hits read low | 44% of 240 active;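 active = fluorescence interference ratio at or below 0.8 quencher or at or above a set limitenhancer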;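 note: ratio of compound fluorescence to mean of negative controls so 1 means no interference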
An asterisk follows results filed as active; . = no result shown.

SMILES | HCV NS3h FP | Cy5 interf NS3h | HCV NS3h conf | SSB FP counter | Cy5 SSB fluor CB | Cy5 fluor confirm
COc1ccccc1NC(=O)CSc1nsc(SCC(=O)Nc2ccccc2OC)n1 | 1 | 0.9 | . | . | . | .
COc1cc(C=C2C(=O)NC(=O)NC2=O)cc(I)c1OCc1ccc([N+](=O)[O-])cc1 | 54* | 0.48* | 16 | 31 | 0.91 | 0.59*
Cc1ccc(NC(=S)NCCOc2ccccc2Cc2ccccc2)c(C)c1 | 27 | 1 | . | . | . | .
O=C(Nc1ccccc1O)c1ccc2c(c1)C(=O)N(c1cccc(C(=O)c3ccccc3)c1)C2=O | 0 | 1 | . | . | . | .
CCc1cccc(C)c1NC1C=CS(=O)(=O)C1 (stereo unspecified) | 0 | 0.99 | . | . | . | .
O=C(Nc1ccc(F)cc1)c1ccc([N+](=O)[O-])cc1 | -11 | 1.1 | . | . | . | .
CCN1C(=O)C(=Cc2ccc(-c3cccc(C(=O)O)c3)o2)C(=O)N(CC)C1=S | 54* | 1.2* | . | . | . | .
CN(C)c1ccc(/C=C2\C(=O)NC(=S)N(c3ccc(Br)cc3)C2=O)cc1 | 64* | 1.3* | 20 | 96* | 1.2* | 0.87
COC(=O)c1cc(NC(=O)c2ccc(OCc3ccccc3)cc2)cc(C(=O)OC)c1 | -4 | 0.95 | . | . | . | .
O=C(c1cc(N2CCCCC2)c(F)cc1[N+](=O)[O-])N1CCCCC1 | -6 | 0.95 | . | . | . | .
O=C(/C=C/c1ccco1)Nc1ccc(Br)cn1 | -2 | 0.95 | . | . | . | .
COc1ccc(C(=O)Nc2ccc(C)c(Cl)c2)cc1OC | 19 | 0.73* | . | . | . | .
CN1C(=O)/C(=C/c2c(Cl)cccc2Cl)SC1=S | -8 | 0.96 | . | . | . | .
CCOC(=O)c1c(NC(=O)/C=C/c2ccc(C)o2)sc(C)c1C | 61* | 0.99 | 2 | 3 | 0.97 | 0.74*
CCOc1cc(/C=C2/SC(=S)NC2=O)cc(Br)c1OCc1ccc(F)cc1 | 83* | 1 | 8 | 24 | 0.94 | 0.98
COc1cc(C(=O)NC(NC(=S)Nc2ccc(C(C)=O)cc2)C(Cl)(Cl)Cl)cc(OC)c1OC (stereo unspecified) | 5 | 0.91 | . | . | . | .
CN1C(=O)C(=Cc2ccc(OCc3ccccc3F)cc2)C(=O)N(C)C1=O | 5 | 1 | . | . | . | .
Cc1ccc(-c2ccc(/C=C3/SC(=S)NC3=O)o2)cc1Cl | 6 | 0.77* | . | . | . | .
O=C1C=CC(=O)N1c1cccc(Cl)c1 | 55* | 1 | 48 | 9 | 0.97 | 0.89
COc1ccc(C2CC(C(F)(F)F)n3ncc(C(=O)Nc4ccccc4SC)c3N2)cc1 (stereo unspecified) | 8 | 1 | . | . | . | .
CC(C)CCNC(=O)C(=O)NCc1ccc(Cl)cc1 | 9 | 1.1 | . | . | . | .
O=C(O)CN1C(=O)/C(=C\c2cccc([N+](=O)[O-])c2O)SC1=S | 44* | 1.1 | 11 | 30 | 0.89 | 0.73*
COc1ccc2oc(C(F)F)cc(=O)c2c1 | 1 | 1.1 | . | . | . | .
CCOc1cc(C2Nc3ccccc3C(=O)N2c2ccc(C)cc2)ccc1O (stereo unspecified) | 13 | 1 | . | . | . | .
O=C1NC(=S)N/C1=C/c1ccc(OCc2ccccc2)c(Br)c1 | -4 | 0.98 | . | . | . | .
SMILES | HCV NS3h FP | Cy5 interf NS3h | HCV NS3h conf | SSB FP counter | Cy5 SSB fluor CB | Cy5 fluor confirm
O=C1S/C(=C\c2ccc(Br)o2)C(=O)N1c1ccc(Cl)c(Cl)c1 | 8 | 1.1 | . | . | . | .
N#Cc1c(N)c(C#N)c(-c2ccco2)c2c1CCCC2 | 32 | 0.96 | 17 | 21 | 0.98 | 0.92
CCc1ccc(N2NC(=O)CC2=O)cc1 | 10 | 0.73* | . | . | . | .
CC1CCCC(C)N1C(=O)c1nn2c(c1Cl)NC(c1cccs1)CC2C(F)(F)F (stereo unspecified) | 9 | 0.99 | . | . | . | .
Cc1ccc(S(=O)(=O)N2CCN(C3CC4CCC3C4)CC2)cc1 (stereo unspecified) | -20 | 0.93 | . | . | . | .
S=C(NCCOCCOCCNC(=S)Nc1ccccc1)Nc1ccccc1 | 3 | 1.1 | . | . | . | .
Cc1cccc(N2C(=O)NC(=O)/C(=C\c3ccc(O)c(Cl)c3)C2=O)c1 | 65* | 1 | 18 | 28 | 0.96 | 0.96
Cc1ccc(N2C(=O)NC(=O)/C(=C\c3ccc(-c4ccc(C)c([N+](=O)[O-])c4)o3)C2=O)cc1 | 61* | 1.1 | 2 | 24 | 0.96 | 0.89
CCOc1ccc(/C=N\N2CCN(Cc3ccccc3Cl)CC2)cc1OC | 12 | 1 | . | . | . | .
O=C1NC(=Nc2ccc(O)cc2)S/C1=C\c1ccccc1 | 46* | 1.2 | 12 | 11 | 0.94 | 0.98

High-throughput results deposited in PubChem BioAssay by Milwaukee Institute for Drug Discovery.
